Compound activity deposited in PubChem by National Center for Advancing Translational Sciences (NCATS).
This is a sample that favours compounds with a hit; in the whole collection about 4.6% have one here.
D1 antag: antagonists of human D1 dopamine receptor | P21728 | HEK293 TREx D1 cells, calcium flux, dopamine EC80; hits give low values | activity change, negative = inhibition, % at 10 µM | hit rate 3.2% among 360,000; in the data active = activity change below about -30%; also: % is scaled to controls: 0 for no effect and ±100 for the full control effect
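Antagonism measured as reduced calcium response to an EC80 dopamine addition following 180 s compound pre-read; cells were inducible HEK293 Trex D1 plated overnight at 30 C, read kinetically at 1 cycle/sec.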
D1 agonist: agonists of human D1 dopamine receptor | HEK293 T-REx D1 cells, calcium flux, agonist mode | activation, % at 2 µM | hit rate 1% among 360,000; in the data active = activation above about 30%; also: 0% is about no effect
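Agonism was scored from calcium flux recorded over 180 s (1 read/s) after pintool compound addition, following a 10-cycle baseline. Cells were inducible force-coupled HEK293 TREx D1, plated overnight at 30 C and loaded with no-wash calcium dye.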
TRHR agonist-1: activates the human TRH receptor | P34981 | hit rate 0.18% among 360,000 | activation, % at 2 µM | TRHR cells, calcium flux fluo-8, FDSS agonist mode; in the data active = activation above about 30%; also: 0% is about no effect
Target sequence (P34981 whole entry, looked up): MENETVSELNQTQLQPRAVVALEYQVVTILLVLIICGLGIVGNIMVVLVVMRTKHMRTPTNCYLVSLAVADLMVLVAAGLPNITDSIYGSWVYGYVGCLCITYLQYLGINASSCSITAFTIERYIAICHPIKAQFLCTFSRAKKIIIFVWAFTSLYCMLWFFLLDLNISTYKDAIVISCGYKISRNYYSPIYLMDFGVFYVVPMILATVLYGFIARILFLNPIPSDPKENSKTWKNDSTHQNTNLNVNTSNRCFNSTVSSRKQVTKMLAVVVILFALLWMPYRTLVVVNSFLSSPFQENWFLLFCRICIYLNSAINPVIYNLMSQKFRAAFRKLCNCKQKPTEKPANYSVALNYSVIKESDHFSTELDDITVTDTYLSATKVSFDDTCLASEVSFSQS
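TRHR-expressing cells loaded with fluo-8 calcium dye; 23 nL library compound pin-transferred, kinetic FDSS fluorescence (Ex 480/Em 530) recorded about 180 s for agonist-induced calcium release, before a 10 nM TRH EC20 addition for potentiator mode.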
D1 PAM: enhances dopamine response at the human D1 receptor. AID 504651. potentiation, % at 10 µM. HEK293 TREx D1 cells, calcium flux, dopamine EC20 potentiation. hit rate 0.036% among 360,000; in the data active = potentiation above about 30%; also: 0% is about no effect
TRHR enhancer-1: allosterically enhances the human TRH receptor; TRHR cells, fluo-8 calcium fluorescence, EC20 TRH enhancement; P34981; hit rate 0.66% among 360,000; enhancement, % at 2 µM; in the data active = enhancement above about 30%; also: 0% is about no effect
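Enhancer read-out: after compound pinning and an initial kinetic agonist-mode read, an EC20 of TRH (10 nM final) was injected and fluo-8 calcium signal (Ex 480/Em 530) followed at 1 s/cycle for 100 cycles in TRHR-expressing cells.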
TRHR enhancer-2: human TRH receptor allosteric enhancement confirmation; 970 tested, under 10 active; AID 493076; TRH receptor cell assay, enhancer confirmation qHTS; shares compounds with TRHR enhancer-1; activity change, negative = inhibition, % at 46.1 µM;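 also: compound effect scored on response to added TRH at EC20 of 10 nM; 0% is about no effect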
TRHR agonist-2: confirmation of human TRH receptor agonists; Potency, µM (doses to about 46.1 µM), for inactives: at the highest dose activation, actives largely listed as activators; hit rate 8% among 970; TRHR-expressing cells, agonist activation read-out; shares compounds with TRHR enhancer-1; also: potency is read from the fitted curve at half-maximal effect; 0% is about no effect; nearly all actives have a fitted effect of over 75% in size
The depositor's hits bear a star; u = inconclusive; x = not tested or not shown. Unless noted, calls follow the shape of the dose curve; as a rule, active = well fitted curve in the direction sought with a large enough effect; inconclusive = small, poorly fitted or top-dose-only effect, or another doubt; inactive = no such curve, though single readings can be large; an effect the other way counts as inactive or inconclusive.

SMILES	D1 antag	D1 agonist	TRHR agonist-1	D1 PAM	TRHR enhancer-1	TRHR enhancer-2	TRHR agonist-2
COc1ccc(Cl)cc1C(=O)Nc1ccc(CN2CCCCC2)cc1	-8	2	2	-11	64*	3	7%
Cc1ccccc1NC(=S)N(CCN(C)C)C(C)c1cccnc1 (stereo unspecified)	-6	1	0	-2	43*	-9	-1%
O=C(O)c1cccc(NC(=O)c2ccccc2NC(=O)c2ccccc2F)c1	1	6	1	-4	13	x	x
CCCCc1cc(=O)oc2cc(OCC(=O)N(CC)CC)c(Cl)cc12	5	3	0	-8	66*	-5	0%
Cc1nnc(NC(=O)c2sc3nc(-c4cccs4)cc(C(F)(F)F)c3c2N)s1	-30*	361*	52*	-2	2	5	u
C=CCN(Cc1cn(C)nc1-c1cccc(Cl)c1)C1CCS(=O)(=O)C1 (stereo unspecified)	1	0	0	-2	46*	-3	0%
Cc1[nH]nc2c1C(c1c[nH]c3ccccc13)C(C#N)=C(N)O2 (stereo unspecified)	-4	5	0	-5	51*	0	1%
COc1ccc2nc3ccccc3nc2c1	-14	-1	1	4	49*	-1	2%
CN(C)S(=O)(=O)c1ccc(C(=O)NCC(=O)N/N=C/c2ccccc2)cc1	14	-1	1	-1	82*	-3	-1%
CCCCOc1ccc(C(=O)NCC(=O)NCCOc2ccccc2OC)cc1	8	1	0	-2	74*	11	5%
Cc1cc(Cl)ccc1OCC(=O)N(Cc1sccc1C)C1CCS(=O)(=O)C1 (stereo unspecified)	-1	2	1	3	5	x	x
O=C(c1cc2ccccc2oc1=O)N1CCCCCCC1	-12	3	0	2	56*	-4	-1%
COCCNC(=S)N/N=C/c1ccc(-c2ccc([N+](=O)[O-])cc2)o1	-4	88*	34*	2	2	-8	10µM*
CC1=C(C(=O)OCC(C)C)C(c2cc3c(cc2Br)OCO3)NC(=O)N1C (stereo unspecified)	4	5	-2	1	53*	-7	u
COc1ccccc1CN(C)C(=O)CN1CCN(S(=O)(=O)c2ccc3c(c2)OCCCO3)CC1	4	0	-1	-2	55*	-6	0%
Cc1cccc(OCCSc2nc3ccc(NC(=O)c4cccs4)cc3s2)c1	3	9	2	-2	5	x	x
COc1ccc(NC(=O)c2ccc3c(=O)n4c(nc3c2)CCCCC4)cc1	-4	0	0	-2	76*	-4	-1%
Cc1ccc(-c2csc3ncnc(N4CCN(Cc5ccccc5)CC4)c23)cc1	6	2	0	-5	54*	-3	-1%
COc1ccccc1N1CCN(C(=O)C2CCCN(S(=O)(=O)c3ccc4c(c3)oc(=O)n4C)C2)CC1 (stereo unspecified)	0	15	0	-10	-4	x	x
Cc1nnc(NC(=O)NC(C)N2C(=O)C3C4C=CC(C4)C3C2=O)s1 (stereo unspecified)	-5	2	0	-6	-3	x	x
CCO[C@@H]1OC(C(=O)N2CCN(C)CC2)=C[C@H](C2CCCCC2)[C@H]1CCCO	2	-4	0	-3	1	x	x
Cc1ccc(NC(=O)CCc2nnc3n(CC(C)C)c(=O)c4ccccc4n23)cc1C	14	-1	0	-2	1	x	x
COc1ccccc1NC1=C(Cl)C(=O)N(C2CCCCC2)C1=O	-88*	1	0	-2	46*	10	4%
OC(CN1CCN(c2ccccn2)CC1)Cn1c2ccc(Cl)cc2c2cc(Cl)ccc21 (stereo unspecified)	3	0	0	-1	2	x	x
Cc1nc2ccc(NC(=O)c3cccc(S(=O)(=O)N(C)c4ccccc4)c3)cc2s1	-2	13	0	-7	4	x	x
SMILES	D1 antag	D1 agonist	TRHR agonist-1	D1 PAM	TRHR enhancer-1	TRHR enhancer-2	TRHR agonist-2
Cc1c(C(=O)N2CCCCCC2)c(S(=O)(=O)Nc2ccc(OC(F)(F)F)cc2)c(C)n1C	4	9	0	2	2	x	x
CCC(C(=O)NCc1cccnc1)c1ccccc1 (stereo unspecified)	13	1	0	-5	42*	-2	-1%
Cc1ccc(NC(=O)C2CC(=O)n3c(nc4ccccc43)N2)cc1Cl (stereo unspecified)	26	3	1	-8	45*	-2	2%
Cc1ccc(-c2nnc(Nc3ccc(C(N)=O)cc3)c3ccccc23)cc1S(=O)(=O)N1CCCCC1	-21	2	-2	1	-2	x	x
CCOC(=O)c1ccc2c(c1)[nH]c(=S)n2CC	-19	6	-1	-1	-5	x	x
N#Cc1ccc(C(=O)OCC(=O)N2CCCC2)cc1	-1	2	2	-3	-1	x	x
COc1ccccc1NC(=O)CSc1n[nH]c(-c2cccnc2)n1	5	0	0	1	0	x	x
Cc1ccc(S(=O)(=O)NCc2ccccc2)cc1	-18	3	-1	10	-12	x	x
COCCCNS(=O)(=O)c1ccc(SC)cc1	-4	3	0	-3	-1	x	x
CC1CCN(C(=O)c2ccc(NS(=O)(=O)c3ccccc3)cc2)CC1	-32*	7	-1	-8	44*	1	1%
COC(=O)c1c(C)oc2ccc(NS(=O)(=O)c3cccs3)cc12	-14	12	-1	-2	53*	-8	3%
CCOc1ccccc1CNC(=O)c1ccc(-c2nc(CSc3ccc(C)cc3)c(C)o2)cc1	6	14	1	-2	-1	x	x
O=C(CNC(=O)c1ccc(Br)o1)NNC(=O)c1ccc(Br)cc1	5	1	0	-2	-13	x	x
CCOc1ccc(CCNC(=O)CCn2c(=O)c3cccn3c3ccc(F)cc32)cc1OCC	2	0	0	2	28	x	x
CC(NCCC1(C(C)C)CCOC(C)(C)C1)c1cccs1 (stereo unspecified)	10	4	0	2	52*	-4	3%
Cn1nc(C(=O)OCC(=O)Nc2ccc(Cl)cc2Cl)c2ccccc2c1=O	1	0	0	-10	42*	-2	-1%
CCOC(=O)c1c(C)[nH]c(C)c1S(=O)(=O)NCC(=O)N1CCN(c2cccc(C)c2)C(C)C1 (stereo unspecified)	7	5	0	-1	-4	x	x
O=C(Nc1cccc(-c2ccc(N3CCOCC3)nn2)c1)c1ccccc1	15	0	0	0	4	x	x
NC(=O)c1c(NC(=O)CN2CCOCC2)sc2c1CCC2	9	2	0	-5	66*	-16	2%
Cc1ccc(N2CCN(C(=O)c3cn(C)c4ccc(S(=O)(=O)N5CCC(C)CC5)cc4c3=O)CC2C)cc1 (stereo unspecified)	6	3	-1	-1	2	x	x
O=C(CCCCCn1c(=O)c2sccc2n(Cc2ccc(Cl)cc2)c1=O)NCc1ccc2c(c1)OCO2	-18	6	3	0	-1	x	x
